# From the supplement of paper PMC11417369
# ± gives the standard deviation of the averaged measurements. Whole data set: some 25,000 sequences, median “ln(normalized median fluorescence intensity)” near 8.9, cut for the highest 2% near 10. The sample holds the highest values, similar sequences and a random draw of the others, so the mix is not that of the screen.
# Tested on: PfAP2-LT AP2 domain (GST-tagged)
# Experiment: gcPBM binding intensity (ln(normalized median fluorescence intensity)); higher = stronger DNA binding
# How it was run: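 Binding intensity is defined as the maximum Masliner-normalised natural-log median intensity across replicate spots for either probe orientation. It was measured on an Agilent 4 × 180k array of primer-extended double-stranded 36-bp intergenic genomic probes and negative controls, to which GST-tagged P. falciparum DNA-binding domains made in E. coli were applied for 1 h in 1× PBS with 1% milk, 0.2 mg/ml BSA, 0.5% salmon testes DNA and 0.03% Triton X-100. Detection was by Alexa488 anti-GST antibody and scanning at 488 nm.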
row,Sequence,gcPBM binding intensity (ln)
1,TACAAAAATGTAGTCACACATATGTATACTTTTATG [CACACA_site5607],8.85 ± 0.42
2,GCCAAAAGGATATGCACACACACACCCATATATATA [CACACA_site2198],9.94 ± 0.42
3,TTTATTATCTTATTCACACACATATATAAATATGTA [CACACA_site7369],9.06 ± 0.42
4,AAAAAAAACAGACACACACACAAATATATAAAAATA [CACACA_site1172],9.94 ± 0.35
5,ACATATATTATTATATGTACATATATTAATTATATA [XGTACX_site3400],8.66 ± 0.28
6,TTTATTTATTAATACACACACACACCCCCACAAAAT [CACACA_site240],10.1 ± 0.22
7,TACACCCATAGACACACACACACGCATAAAAAAAAA [CACACA_site8428],9.95 ± 0.55
8,TAAAAAGAAATGTAAAGTACAAATTTGAATAACATG [XGTACX_site7981],8.88 ± 0.52
9,TATATACACAAACACACACACACATACACCCACATA [CACACA_site8504],10.2 ± 0.16
10,AATATAAGCAAATACACACACACATATAAATATGTA [CACACA_site7741],9.85 ± 0.35
11,ATAAAAAAAGGACACACACACATATATATATATATA [CACACA_site5662],10.46 ± 0.05
12,TATATATATATATATACATGCATCATTGTTCACCTT [TGCATGCA_site177],10.2 ± 0.35
13,TTAATGTAGAGAAAATGTACATTTTATTAAAACAAT [XGTACX_site6376],8.76 ± 0.47
14,CATCCGTTGATATATGCATGCATATTGTTATTACCA [TGCATGCA_site868],9.11 ± 0.36
15,AAATAATATAAACATACACACACACCGATATATATA [CACACA_site8945],9.92 ± 0.17
16,TCCTTTTCTTAATTTAAAAAATATAAAAAAAACGAA [CACACA_negctrl_site1821],7.94 ± 0.34
17,ACAAAAGGGGAATACACACACATATATATATATATA [CACACA_site2215],10.33 ± 0.071
18,AATAAGTATACACATACACACACACCCAAAAAAAAA [CACACA_site8034],10 ± 0.39
19,AAAAAAAAAAGACACACACACATATAAATATAAATA [CACACA_site6899],9.81 ± 0.26
20,TACTGATCTTTCTAGGTGCGCTGCTACCATTATCGT [GTGCAC_site9538],8.99 ± 0.49
21,AAAAAAAAAAAAAACACACACATACAGACAAAAATG [CACACA_site83],9.7 ± 0.45
22,AAAAAAAAAAAACATACACACATACATACAGATATA [CACACA_site4681],9.32 ± 0.36
23,AAAAAAAAAAAAAACACACACATACACCCAAAAATG [CACACA_site4223],9.66 ± 0.24
24,TAAAATGTACAGGACGCACACACATATATATATATA [CACACA_site3673],9.92 ± 0.42

row,Sequence,gcPBM binding intensity (ln)
1,AAAGGGGATATATGAACACACAAAAAAAAAATATAT [CACACA_site2896],9.13 ± 0.68
2,CATAGATACATACACGCACACACATATATATATATA [CACACA_site13],10.2 ± 0.17
3,AATATACAAAATATCACACATATAAAATAATATATA [CACACA_site6067],8.88 ± 0.45
4,AAAAAGAAAAAAAACACACACAAATATAAATAAATA [CACACA_site1183],9.24 ± 0.49
5,TTATATTATATATATGTGCACATTTTTAAACTTGGA,8.77 ± 0.47
6,CAAAAATAACGAGTCAAACACACATATATATATATA [CACACA_site2038],9.86 ± 0.3
7,AAAAAAAAAACACGCGCACACACACCCACCCACCCA [CACACA_site8689],10.365 ± 0.0071
8,TATACATACAGACCCACACACAAAAAAAAAAAAAAA [CACACA_site6536],9.35 ± 0.5
9,TATTAAAGATACTCGGTATAAATAAATTTTAATGTG [XGTACX_negctrl_site239],8.54 ± 0.52
10,TATTTTTTTTTTTTTTTTTTTTTTATATATACATAT [CACACA_negctrl_site23],8.61 ± 0.52
11,GATAATTACGGACACACACACACACGCACAACTAAA [CACACA_site7254],10.215 ± 0.0071
12,AATAAATAAGCACATACACACATACATACATACATA [CACACA_site6075],9.54 ± 0.26
13,ATTTTGATGATGTATGCACACATTGAAAATGAGAAA [CACACA_site2916],8.97 ± 0.57
14,CTTTATATATATTGCGTGCACATTTTTTTTTTTTTT,8.99 ± 0.53
15,TATATTGCCCTTCACACACACACATATATATATATA [CACACA_site2492],10 ± 0.13
16,AAAAAAAAAAAAAAAACACACATATATATATAATAT [CACACA_site1159],8.96 ± 0.42
17,TATACAGATAAATACACACACACATATATATATATA [CACACA_site4845],10.3 ± 0.25
18,TATTGCCCTTGACACACACACATATAAATAAATATA [CACACA_site7220],9.34 ± 0.44
19,AAAAAAAAAAGACACACACACACACGCATATACATA [CACACA_site7289],10.18 ± 0.05
20,ATGTAGAGTAATAGTTGTACAAGGTGTATATCTCAT [XGTACX_site6370],9.29 ± 0.57
21,TTTTCTAAATTAATAATACACACTTGCTAAAATCAT [CACACA_site3207],8.47 ± 0.46
22,ATTAATAAATAAATGACACACACACCCACAAAAAAA [CACACA_site8839],9.9 ± 0.12
23,GTTACATACATATACACACACATATATATATATATA [CACACA_site901],10.2 ± 0.17
24,ATTCTTTACTCATAAAATTATATTATATAAACTTTT [XGTACX_negctrl_site554],8.45 ± 0.52

row,Sequence,gcPBM binding intensity (ln)
1,ATAATTAACAAATACACACACACACCCCCACAAAAA [CACACA_site518],10.5 ± 0.26
2,CATATATACTCATACACACACACACCGACACAGACA [CACACA_site5026],9.84 ± 0.17
3,GGAATAACCAGACACACACACACATATAAATATGTA [CACACA_site7632],10.1 ± 0.41
4,TATATATATATAATGTGTACACAAATATATATTATA [XGTACX_site8786],8.8 ± 0.37
5,TTGGCATACGGACACACACACACACCCAGACATATA [CACACA_site4492],9.84 ± 0.18
6,TATATACGCATTTTTATACACACTTGTTTTATAAAA [CACACA_site727],8.79 ± 0.35
7,AGAAAAAAACAACATGCACACGCACCCACAAAAAAA [CACACA_site7908],9.51 ± 0.28
8,TATATATGTTCAATATGTACATATATATAAGTGTAT [XGTACX_site5157],8.79 ± 0.41
9,AATAGAACAAATAAAACACACACATATATATATATA [CACACA_site8893],9.76 ± 0.37
10,AAGACACAAAAACACACACACATACATACATACATA [CACACA_site454],9.99 ± 0.31
11,AAAACATAACATTGTTGTACTACTAATAAAATAAGT [XGTACX_site6149],8.8 ± 0.52
12,GCATAAATCAAACACACACACATATATATATATATA [CACACA_site2422],10.3 ± 0.15
13,AAAAAGGATAAACACACACACACACCGATATATATA [CACACA_site8206],10.34 ± 0.099
14,TTCGTTATATTTTGATGTACTGATTCATATATATAT [XGTACX_site1835],9.09 ± 0.42
15,TAAAAAGGAAAACACACACACACATATATATATATA [CACACA_site3588],10.2 ± 0.26
16,ATCAAGCACCAACACACACACACACCCCCACCCACA [CACACA_site370],10.6 ± 0.11
17,TACGAAATCATATGTACACACACATATATATATATA [CACACA_site5216],9.8 ± 0.14
18,CGTTTATTAAACTTGACACACACACCCCCACATATA [CACACA_site8151],9.975 ± 0.064
19,ATTTATATGTAGATGTGTACTTAATTGTAATGTGTT [XGTACX_site6422],8.95 ± 0.45
20,AACATATAAAAATGTGCACACACACCCATATATATA [CACACA_site1525],9.79 ± 0.3
21,TAATATACATAATAATGTACATATTTTCATATATAC [XGTACX_site6913],8.74 ± 0.35
22,TATATACATACATATACACACATATATATATATATA [CACACA_site401],9.72 ± 0.21
23,AAAAAAAACAGACACACACACATACAAAATATATAT [CACACA_site1449],9.79 ± 0.3
24,AACAAATACGGACACACACACACACTAGAAAAAAAA [CACACA_site4442],9.82 ± 0.29

row,Sequence,gcPBM binding intensity (ln)
1,ATCAAATAATAGCAAACACACAAAAAATAAAAAAAA [CACACA_site4146],9.04 ± 0.47
2,ATATAACTTTTAAAAGCATGCAAATATTTACTCAAT [TGCATGCA_site396],8.78 ± 0.45
3,TACGCTCCCAGACACACACACACACCGATATAATAT [CACACA_site8098],9.89 ± 0.23
4,AGACATATAATATATACACACATATATATATATATA [CACACA_site1066],9.93 ± 0.085
5,TTAGTTATTAAAAAAAGTACATAAGTAGATATCATC [XGTACX_site8712],8.7 ± 0.45
6,GTTACACCAACAAACACACACACACCCACCCACAAA [CACACA_site2427],10.3 ± 0.16
7,TTATAAATAAAAAATACACACATATATATATATATA [CACACA_site207],9.64 ± 0.2
8,GGCAAATTTATTATACCCACATACATACATACATAC [XGTACX_negctrl_site186],9.01 ± 0.32
9,TTATAAAAAGAACAATTAAAAAAAAATAAAATAAAA [XGTACX_negctrl_site398],8.4 ± 0.63
10,AACAAATACAGACACACACACACACCCAAAAAAAAA [CACACA_site515],10.2 ± 0.26
11,TATATATATGGACACACACACACATATATATATATA [CACACA_site6121],10.3 ± 0.23
12,AAGATAATTACGCACACACACACACGCCCACAACTA [CACACA_site7255],10.4 ± 0.12
13,AATGAAGACTTTTTTACACACTTCATATATTATATA [CACACA_site2034],8.9 ± 0.39
14,TACAAAAGTTAAACATGTACTTAATTATATGTTTTT [XGTACX_site2852],8.57 ± 0.44
15,AAATAAATAAAAAACACACACAAATAAATAAATATA [CACACA_site2249],9.46 ± 0.39
16,TAAACACCCATATAAACACACATACATACATACATA [CACACA_site5383],9.53 ± 0.4
17,TGAACACGCACAAATACACACAAAAAAAATAAATAA [CACACA_site6257],9.31 ± 0.49
18,TATATATACAGACACATACACACAAATAAAAAAACA [CACACA_site3413],9.39 ± 0.35
19,AATACCCATATCTTCACACATACATAATAAATTATA [CACACA_site5367],8.81 ± 0.36
20,ATATAATAAATATGTTGTACTATAAAAAATAGCCAT [XGTACX_site4710],8.78 ± 0.33
21,ACCTGAAGAGTCAAACGTACAAATATTATAAAATGA [XGTACX_site3188],8.77 ± 0.59
22,GTAGAGAAAAAAATGTGGACACAAAAAATAAAAAGG [XGTACX_site4058],8.96 ± 0.45
